From PubChem
KDM5B inh – KDM5B demethylase inhibition. Q9UGL1. KDM5B demethylase, FDH-coupled NADH fluorescence (FDH is formaldehyde dehydrogenase). Potency, µM (top dose mostly 57.7 µM), most hits filed as inhibitors. actives 2.6% (n = 220,000). AID 1347165; active = well fitted inhibition curve with a large enough effect; inconclusive = small, poorly fitted or top-dose-only effect; inactive = no such curve, though single readings can be large or run the other way; also: potency is read from the fitted curve at half-maximal effect; 0% is about no effect; nearly all actives have a fitted effect of over 70% in size
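Inhibition is measured as reduced NADH fluorescence generation from FDH coupling to formaldehyde release. Truncated KDM5BΔAP at 200 nM final acts on H3K4me3 peptide (12.5 µM in substrate mix) in pH 7.5 HEPES buffer with Tween-20, 30 min, room temperature.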
IP6K1 inhibitor – blocks human inositol hexakisphosphate kinase 1; Q92551; IP6K1 kinase, ADP-Glo luminescence, 2 h; hits give low values; activity change, % (series mostly up to about 58 µM); actives 0.81% (n = 140,000); AID 1645851; in the data active = activity change below about -25%; also: % is scaled to controls: 0 for no effect and ±100 for the full control effect
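ADP-Glo luminescence measures ADP made by human IP6K1 during a 2 h RT reaction with ATP/IP6 (mix at 1.3 mM/130 uM); top library doses 57.5 and 19.1 uM final.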
The depositor's hits bear a star; i = inactive; ? = inconclusive; . = no result given. The list is not random: actives were taken first. Their share in the collection is about 2.8%.

SMILES | KDM5B inh | IP6K1 inhibitor
Cc1cn2nc(C(=O)NCc3ccccc3Cl)cc2c(N2CCCC2)n1 | i | 2.2
COc1ccc(OC)c(-n2c3c(cc(-c4nc(-c5ccc(Cl)cc5)cs4)c2=O)C(=O)CC(C)(C)C3)c1 | ? | -0.1
COCc1ccc2c(c1)c(OC(C)(C)C(=O)NCC1CCOCC1)nn2Cc1cccnc1 | i | -0.1
CCOC(=O)C(NC(=O)c1ccccc1)c1c(C)nn(-c2ccccc2)c1C (stereo not drawn) | i | .
CN1CCN(c2cc(=O)c3ccnc(-c4ccc(F)cc4)c3o2)CC1 | 28.2µM* | -15.1
c1ccc(-c2nnc3ccc(NC4CCCCC4)nn23)nc1 | ? | -13.3
COc1ccc(NC(=O)c2c(-c3cnn(C)c3NCc3ccc(C#N)cc3)noc2C)cc1 | i | 10.2
O=C(OCC(=O)C12CC3CC(CC(C3)C1)C2)c1cc(F)c(F)cc1Cl | i | .
Cc1ccc(NC(=O)c2cc3n(n2)CC(c2ccc(Cl)cc2)OC3)c(Cl)c1 (stereo not drawn) | 17.8µM* | 26.2
CC(=O)c1ccc(N2CCN(C(=O)CCc3ncc(-c4c(F)cccc4F)o3)CC2)cc1 | i | .
CN(C)C[C@@H]1CN(c2ncccn2)C[C@H]1NC(=O)c1cccn1C | 28.2µM* | 13.7
Cc1ccc(-n2ncc3c(NC4CCCCCC4)ncnc32)cc1C | i | .
C[C@@H](O)CNc1nccc(C2(c3ccccc3Cl)CCNCC2)n1 | ? | -4.4
CC(=O)Nc1ccc(NC(=O)C(C)OC(=O)c2ccccc2-n2cnnn2)cc1 (stereo not drawn) | i | .
CC(C)n1nc(OC(C)(C)C(=O)NC2CCOCC2)c2cc(CN3CCOCC3)ccc21 | 31.6µM* | 7.7
O=C(NCC1CCCO1)c1cc2c(=O)[nH]c(-c3ccccc3)cn2n1 (stereo not drawn) | 22.4µM* | -21.6
C#CCNC(=O)Nc1cccc(C)c1 | i | .
CSc1ccc(CNC(=O)c2cc3c(=O)[nH]c(C)cn3n2)cc1 | i | -14.5
Cc1nc(C#Cc2ccnc(Cl)c2)c(C)n1-c1ccc(OC(F)(F)F)cc1 | . | 5.2
Cc1noc2c(-c3cccnc3NC(C)C)cc(-c3ccccc3)nc12 | 31.6µM* | -10.2
CC(C)CNc1ccc2c(n1)C(C)(C(=O)Nc1ccncc1)CN(Cc1ccccc1)C2 (stereo not drawn) | i | -3.2
O=c1c2c3c(sc2nnn1Cc1ccc(F)cc1)CCCC3 | i | -2.7
c1cc(-c2cc3c(ccn3Cc3ccncc3)c(N3CCOCC3)n2)cc(N2CCOCC2)c1 | 20µM* | 4.3
CCOc1ccc(C(=O)N2CCC3(CCC(=O)N(CCOC)CC3)CC2)cc1 | i | -8.8
COc1ccccc1NC(=O)c1sc2nc3n(c(=O)c2c1C)N=C(c1cccc(Br)c1)CS3 | i | -3.5
SMILES | KDM5B inh | IP6K1 inhibitor
Cc1cccc(N2CCN(CCCNc3ncnc4onc(-c5ccc(Cl)cc5)c34)CC2C)c1 (stereo not drawn) | i | 10.8
Cc1ccc(CNC(=O)c2ccc(NC(=O)c3cc4c(=O)[nH]c(C)cn4n3)cc2)cc1 | 3.16µM* | -9.0
COc1cc(-c2ccnc3nc(-c4ccco4)nn23)cc(OC)c1OC | 25.1µM* | -7.6
COc1cccc(-c2nc(N3CCOCC3)cc3c2CN(C)C3=O)c1OC | 39.8µM* | 9.7
CC(C)CN1C(=O)c2cccn2CC1C(=O)NCCCN1CCN(C)CC1 (stereo not drawn) | i | 1.1
CCc1nc2ccc(C(=O)NCc3ccc(OC)c(OC)c3)cc2nc1CC | i | -1.7
O=C1NCCCCCN(Cc2cccnc2)[C@@H]2CN(C(=O)Nc3ccccc3F)CC[C@@H]12 | i | 3.3
c1cn2c(NC3CCCCC3)c(-c3ccc(N4CCOCC4)cc3)nc2cn1 | i | .
C=Cc1ccc(Cn2c(C(=O)O)c(CNCc3ccc(F)cc3)c3ccc(C)cc32)cc1 | ? | -8.7
COCC(=O)N1CCCN(Cc2cccnc2)c2ccccc21 | i | -5.5
CCc1ccc(C(=O)Nc2cccc(-c3nc4cc(C(C)C)ccc4o3)c2)cc1 | i | -11.5
COc1ccc(CNc2cc3c(cn2)CN(C)CCN3C)cc1OC | ? | -13.0
CCOc1ccc(S(=O)(=O)N(C)CC(=O)NCC2CCCO2)cc1Cl (stereo not drawn) | i | .
Cc1ccc(C)c(S(=O)(=O)c2nnn3c2nc(NCCCOC(C)C)c2ccccc23)c1 | ? | 41.6
COc1ccc(-c2ccc3nnc(CNC(=O)c4cccc(OC)c4)n3n2)cc1 | 28.2µM* | 13.6
COc1cccc(-c2cnc([C@@H]3COCCN3Cc3ccc(NC(C)=O)cc3)[nH]2)c1 | i | 5.2
O=C(NCc1ccc(-c2ncon2)cc1)[C@H]1CCC[C@@H](O)C1 | i | 15.8
O=C(C[C@H]1NC(=O)c2ccccc2NC1=O)Nc1ccc(N2CCOCC2)cc1 | i | -0.4
CC1(COCC2CC2)COc2ccc(C(=O)Nc3ccc4[nH]ccc4c3)cc2N1 (stereo not drawn) | i | -12.5
O/N=C1\CC(c2ccccc2)Oc2ccc(Cl)cc21 (stereo not drawn) | i | .
COCCN1CC2(CCC1=O)CCN(C(=O)C(C)SC)CC2 (stereo not drawn) | i | -0.2
Cc1cc(C)n2ncc(C(=O)NCc3cc4n(n3)CCN(C(=O)N(C)C)C4)c2n1 | 31.6µM* | -2.4
O=C(CSc1nc2ccccc2n1C(F)F)c1ccc(F)cc1F | i | .
O=C(c1ccc(N2CC3CC(C2)[C@H]2CCCC(=O)N2C3)nc1)N1CCC(Cc2ccccc2)CC1 (stereo partly drawn) | 31.6µM* | 16.8
CC(=O)N1CCN(C(=O)c2ccc3c(c2)NC(C)(CNc2ccccc2)CO3)CC1 (stereo not drawn) | ? | 6.1
SMILES | KDM5B inh | IP6K1 inhibitor
O=C(c1cc(-c2ccccc2)n[nH]1)N1CCc2c(nc3cc[nH]n3c2=O)C1 | 22.4µM* | 8.7
Cc1cc(-c2cnc3[nH]cc(CC(=O)NCc4cccnc4)c3c2)ccn1 | i | -2.7
COC(=O)CNC(=O)C1CCCN(C(=O)c2cc3ccccc3[nH]2)C1 (stereo not drawn) | i | .
COc1ccc(CCNC(=O)c2cc3c(N4CCCC4)nc(C)cn3n2)cc1OC | i | 4.6
CCc1noc(-c2cccn3c(CNC(=O)Cc4ccc(F)cc4)nnc23)n1 | 28.2µM* | 23.8
Cc1ccccc1-c1[nH]nc2ncc(-c3ccccc3F)nc12 | 35.5µM* | 10.7
Cc1ccc2oc(C(=O)NC3CC(=O)N(C(C)C)C3)c(C)c2c1 (stereo not drawn) | 25.1µM* | 10.7
Cn1c(=O)c2c(nc(NCc3ccc4c(c3)OCO4)n2Cc2cccc(F)c2)n(C)c1=O | i | .
COc1ccc(C(=O)N[C@@H]2CN(c3ncccn3)C[C@H]2CN(C)C)cn1 | ? | 6.3
CN(Cc1cccc2[nH]ccc12)C1CCc2nn(CC3CC3)c(=O)n2CC1 (stereo not drawn) | 25.1µM* | -9.0
Cc1ccc(-n2cnc3sc4c(c3c2=O)CCC4)cc1 | i | .
CN(C)C[C@@H]1CN(c2ccccn2)C[C@H]1NC(=O)c1cccc(C#N)c1 | ? | -1.7
Cn1nccc1-c1ccc2ncn(Cc3ccccc3)c(=O)c2n1 | ? | -0.9
COCCCNc1nc2c([S+](=O)([O-])c3cc(OC)ccc3OC)nnn2c2ccccc12 | 79.4µM* | 2.4
CC(C)CNC(=O)C1(CCO)CCN(c2ncccn2)C1 (stereo not drawn) | 25.1µM* | 7.0
